Test results reported in PubChem BioAssay (NCI).
Compounds without any hit were thinned out: in the full panel of roughly 83,000, 20% have a hit.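 96-well plates, one dose, 48 hours. Percent growth reported; active if below 10.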 Active and inactive are the calls of the source.

System: HL-60(TB) leukemia
Test: NCI-60 one-dose screen, 48 h (100 = growth as untreated, 0 = no growth, -100 = all killed)
Conditions: 10 µM unless noted

Structure (SMILES)	growth
CNC(=O)CCN1CCN(CC/C=C2\c3ccccc3Sc3ccc(Cl)cc32)CC1	50.2% (inactive)
CC(C)C1=NOC(=O)C1=Cc1cn(-c2ccco2)nc1-c1ccccc1	3.89% (active)
O=C1/C(=C\c2ccc(Cl)cc2)CN(C(=S)Nc2ccccc2)C/C1=C\c1ccc(Cl)cc1	-15.4% (active)
Cc1nn(-c2ccccc2)c2c1oc(=O)c1cc(Cl)ccc12	84.3% (inactive)
COc1ccc(-c2nc(SC(C)C)nc(NNC(N)=S)c2C#N)cc1	14.3% (inactive)
COc1ccc(/C(C)=N/NS(=O)(=O)c2ccc(C)cc2)cc1OC	97.6% (inactive)
O=C1C=CC(=O)N1c1ccc(I)cc1Cl	97.9% (inactive)
Cn1c2c(c3ccc(-c4ccn[nH]4)cc3c1=O)C(=O)c1ccccc1-2	-17.7% (active)
O=c1c2ccccc2oc2ccc(OCCCCCCN3CCCCCC3)cc12	-47.9% (active)
O=C(NN1C(=O)CSC1c1cccc([N+](=O)[O-])c1)c1ccc(NC(=O)c2ccccn2)cc1 (stereo not given)	67.6% (inactive)
Cc1ccc(/C=C(\C#N)n2nnc3cc(Cl)c(Cl)cc32)cc1	1.4% (active)
COc1ccc([N+](=O)[O-])c(/C=C/C(=O)c2ccccn2)c1	88.9% (inactive)
C=C(c1ccc(C(=O)O)c(F)c1)c1cc2c(cc1C)C(C)(C)CCC2(C)C	97.2% (inactive)
Cc1ccc(C(=O)c2oc3ccc4c(C)cc(=O)oc4c3c2C)cc1	7.9% (active)
O=c1cc(CP(=O)(O)O)c2cc(O)c(-c3ccccc3)cc2o1	104% (inactive)
